Test [1] is described as follows: qHTS assay for small molecule agonists of the p53 signaling pathway (AID 651631; calls by dose curve; note: nearly all actives have a fitted effect of over 15% in size; note: potency is the fitted concentration of half-maximal effect). The method in brief: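 HCT-116 cells carrying a stable p53 response element–beta-lactamase reporter were plated, rested 5 h at 37 °C, then exposed to compound in DMSO for 16 h at 37 °C; reporter activity was read as FRET substrate fluorescence after 2 h at room temperature.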
For orientation: qHTS replaces the single test concentration by a dilution series.

Test [2] can be described thus: qHTS assay for small molecules that induce genotoxicity in human embryonic kidney cells expressing luciferase-tagged ATAD5 (AID 651632). Note: nearly all actives have a fitted effect of over 15% in size. Put shortly: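 A rise in luciferase signal from ATAD5-tagged HEK293T cells marks genetic stress. Cells were exposed to compounds for 16 hr at 37C, 5% CO2, then luciferase was quantified after a 30 min room-temperature incubation with Amplite.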

The nature of test [3]: qHTS assay for small molecule agonists of the p53 signaling pathway - cell viability (AID 651633; calls by dose curve; note: series mostly up to about 83 µM; nearly all actives have a fitted effect of over 30% in size). Put shortly: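 p53RE-bla cells, seeded at 4,000 per well and rested 5 h at 37 C/5% CO2, received compounds in DMSO for 16 h at 37 C. CellTiter-Glo was then added, and luminescence was read after 30 min at room temperature to gauge cytotoxicity.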
The nature of test [4]: qHTS assay for small molecules that induce genotoxicity in human embryonic kidney cells expressing luciferase-tagged ATAD5 - cell viability (AID 651634; calls by dose curve; note: nearly all actives have a fitted effect of over 25% in size; note: potency is the fitted concentration of half-maximal effect). Put shortly:
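Cytotoxicity counter-readout: after 15.5 hr compound treatment at 37C, live-cell protease activity in ATAD5-luciferase HEK293T cells measured by CellTiter-Fluor fluorescence, 30 min development at 37C.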

Test [5] can be described thus: qHTS assay for small molecule disruptors of the mitochondrial membrane potential - cell viability (AID 720634; calls by dose curve;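 note: human HepG2 liver cancer cells; series mostly up to about 83 µM; nearly all actives have a fitted effect of over 20% in size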). The method in brief: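 Cytotoxicity was quantified from ATP content by CellTiter-Glo luminescence in the same wells as the MMP dye read-out. HepG2 (2,000 cells/well) were plated overnight and exposed to compounds for 1 hr at 37 C.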
A short description of test [6]: qHTS assay to test for compound auto fluorescence at 590 nm (red) in HepG2 cells (AID 720674). The method in brief:
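Rose Bengal sodium served as the red fluorophore standard. HepG2 monolayers (overnight attachment, MEM with 10% FBS) were exposed to test compounds for 1 hr at 37 C and read at Ex 540/Em 590 nm.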

Test [7] can be described thus: qHTS assay to test for compound auto fluorescence at 535 nm (green) in HepG2 cells (AID 720675).
The nature of test [8]: qHTS assay to test for compound auto fluorescence at 460 nm (blue) in HEK293 cells (AID 720678). Put shortly:
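Intrinsic compound fluorescence is recorded in live HEK293 cultures after overnight incubation at 37C, 5% CO2, using excitation 405 nm and emission 460 nm. Values are referenced to triamterene.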

Test [9] is described as follows: qHTS assay to test for compound auto fluorescence at 590 nm (red) in HEK293 cells (AID 720679). The method in brief:
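Red autofluorescence, HEK293 cells: 2,000 cells/well; attach 4-5 hr 37C; add 23 nL cpd or DMSO; incubate o/n 37C 5% CO2; read Ex540/Em590; Rose Bengal sodium reference.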

Molecules are shown by their SMILES. Inconclusive results are not listed. Activity calls are given as the source filed them. Unless noted, calls come from the whole dose curve; as a rule, active = well fitted curve in the direction sought with a large enough effect in the repeat runs; inconclusive = weak or mixed curves; inactive = no such curve, though single readings can be large; an effect the other way counts as inactive or inconclusive.

With `Cc1cccc(C)c1NC(=O)NC1=CCCN1C`, the Potency entry in [1], in [2], in test [3], in test [4], in [5] and in test [6] was “inactive” in each case. Moreover, the Potency result in [7], in [8] and in [9] was “inactive” each time.

Regarding `CO/N=C(\C(=O)N[C@@H]1C(=O)N2C(C(=O)O)=C(CSC(=O)c3ccco3)CS[C@H]12)c1csc(N)n1`, the Potency entry in [1], in test [2], in [3], in test [4], in [5] and in test [6] was “inactive” throughout. The Potency result in [7], in test [8] and in [9] was “inactive” in each case.

As to `CCC(=O)OCC(=O)[C@@]1(OC(=O)CC)[C@H](C)C[C@H]2[C@H]3[C@H]([C@@H](O)C[C@@]21C)[C@@]1(C)C=CC(=O)C=C1C[C@H]3Cl`, the Potency entry in test [1], in test [2], in test [3], in test [4], in test [5] and in test [6] was “inactive” throughout. For the same molecule, the Potency entry in test [7], in test [8] and in test [9] was “inactive” in each case.

On to `O=C1CCC(=O)N1CO`, for which the Potency result in test [1], in test [2], in test [3], in test [4], in test [5] and in [6] was “inactive” throughout. Also, the Potency result in test [7], in test [8] and in [9] was “inactive” each time.

For `CS(=O)(=O)c1ccc(C2=C(c3ccccc3)C(=O)OC2)cc1`, the Potency entry in test [1], in test [2], in [3], in test [4], in [5] and in test [6] was “inactive” in each case. Moreover, the Potency entry in [7], in [8] and in test [9] was “inactive” in each case.

For the molecule `C/C=C(/CC[C@@H](C)[C@H]1CC[C@H]2C3=CC[C@H]4[C@H](C)[C@@H](O)CC[C@]4(C)[C@H]3CC[C@]12C)C(C)C`, the Potency entry in test [1], in [2], in [3], in test [4], in test [5] and in test [6] was “inactive” each time. Further, the Potency result in [7], in test [8] and in test [9] was “inactive” each time.

Regarding `Cn1cc(NC(=O)c2cc(NC(=O)c3cc(NC=O)cn3C)cn2C)cc1C(=O)NCCC(=N)N`, the Potency result in test [1], in test [2], in test [3], in [4], in test [5] and in test [6] was “inactive” each time. For the same molecule, the Potency entry in [7], in [8] and in [9] was “inactive” in each case.

On to `O=C(O)CCC/C=C\C[C@@H]1[C@@H](/C=C/[C@@H](O)COc2cccc(Cl)c2)[C@H](O)C[C@@H]1O`, for which the Potency entry in test [1], in test [2], in [3], in [4], in test [5] and in test [6] was “inactive” throughout. The Potency entry in [7], in test [8] and in [9] was “inactive” each time.

Regarding `CCC(Cc1c(I)cc(I)c(O)c1I)C(=O)O` (stereo not given), the Potency result in test [1], in test [2], in test [3], in [4], in [5] and in [6] was “inactive” each time. Further, the Potency entry in [7], in test [8] and in test [9] was “inactive” each time.

As to `COc1cc(C[C@@H]2NCCc3cc(O)c(O)cc32)cc(OC)c1OC`, the Potency result in test [1], in test [2], in [3], in test [4], in test [5] and in test [6] was “inactive” in each case. In addition, the Potency result in test [7], in [8] and in test [9] was “inactive” throughout.

As to `O=C(O)c1cccc(/C=C2/C[C@@H]3[C@@H](/C=C/[C@@H](O)C4CCCCC4)[C@H](O)C[C@@H]3O2)c1`, the Potency entry in test [1], in [2], in test [3], in [4], in test [5] and in [6] was “inactive” in each case. Besides, the Potency result in [7], in test [8] and in test [9] was “inactive” in each case.

Take `Cc1nc(NS(=O)(=O)c2ccc(N)cc2)nc(C)c1Br`: the Potency result in test [1], in test [2], in test [3], in test [4], in test [5] and in [6] was “inactive” each time. Further, the Potency result in test [7], in [8] and in test [9] was “inactive” each time.

Consider `CC[C@H](CC[C@@H](C)[C@H]1CC[C@H]2[C@@H]3CC=C4C[C@@H](O)CC[C@]4(C)[C@H]3CC[C@]12C)C(C)C`, for which the Potency entry in test [1], in [2], in [3], in [4], in test [5] and in [6] was “inactive” in each case. Further, the Potency entry in test [7], in test [8] and in test [9] was “inactive” in each case.

Take `CCOC(=O)c1cc(-c2ccccc2)nc2ccc(C)cc12`: the Potency result in test [1], in test [2], in test [3], in [4], in test [5] and in test [6] was “inactive” in each case. The Potency result in [7], in test [8] and in test [9] was “inactive” each time.

For `Cc1cccc(Nc2ncccc2C(=O)O)c1C`, the Potency entry in test [1], in test [2], in test [3], in test [4], in test [5] and in [6] was “inactive” each time. In addition, the Potency result in test [7], in test [8] and in [9] was “inactive” in each case.

For the molecule `Nc1nc2c(c(=O)[nH]1)N(C=O)C(CNc1ccc(C(=O)N[C@@H](CCC(=O)O)C(=O)O)cc1)CN2` (stereo not given in full), the Potency result in test [1], in test [2], in test [3], in test [4], in test [5] and in test [6] was “inactive” in each case. The Potency entry in test [7], in test [8] and in test [9] was “inactive” each time.

Turning to `O=C1c2ccccc2C(=O)C1c1ccc(Cl)cc1`, the Potency result in test [1], in [2], in [3], in test [4], in test [5] and in [6] was “inactive” in each case. In addition, the Potency entry in test [7], in test [8] and in [9] was “inactive” each time.

For `CO[C@@H]1[C@@H](O[C@@H]2O[C@H](C)[C@@H](O[C@H]3C[C@@](C)(O)[C@@H](O)[C@H](C)O3)[C@H](N(C)C)[C@H]2O)[C@@H](CC=O)C[C@@H](C)[C@@H](O[C@@H]2CC[C@H](N(C)C)[C@@H](C)O2)/C=C/C=C/C[C@@H](C)OC(=O)C[C@H]1O`, the Potency entry in test [1], in [2], in test [3], in test [4], in test [5] and in test [6] was “inactive” in each case. For the same molecule, the Potency entry in [7], in [8] and in test [9] was “inactive” each time.

`CCC(CN)CC(C)CCNCC(O)CNCC(C)CC(CC)CN` (stereo not given): the Potency entry in [1], in test [2], in test [3], in test [4], in test [5] and in [6] was “inactive” in each case. Also, the Potency entry in [7], in test [8] and in [9] was “inactive” each time.

As to `CC[C@@H](C(=O)O)[C@@H]1O[C@@H]([C@@H](C)[C@H](O)[C@H](C)C(=O)[C@H](CC)[C@H]2O[C@]3(C=C[C@@H](O)[C@]4(CC[C@@](C)([C@H]5CC[C@](O)(CC)[C@H](C)O5)O4)O3)[C@H](C)C[C@@H]2C)[C@@H](C)C[C@@H]1C`, the results for the Potency in test [1] and in test [4] were 3760 nM (active) and 1880 nM (active), respectively. Moreover, the Potency entry in test [2], in test [3], in test [5], in [6], in test [7] and in test [8] was “inactive” throughout. Besides, the Potency result in [9] was “inactive”.

The record behind these values is PubChem BioAssay (Tox21).
